Source: PubChem BioAssay
A number with no mark means an inactive call. Activity calls are given as the source filed them. Unless noted, no stated cut-off is given here; in the data, active means inhibition above about 25%; inactive means the rest.

Legend:
[1] = biological target: Nuclear receptor coactivator 3 (Homo sapiens) (UniProt Q9Y6Q9); assay: NCOA3 GAL4-fusion reporter inhibition – cell-based, luminescence, quadruplicate, confirmation (AID 588792;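 active means mean inhibition over 43.08%, the solvent-only control mean plus 3 SD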;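 further: 0% = DMSO treated cells and 100% = gossypol at 36 µM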); conditions: HEK293 GAL4-SRC3 luciferase reporter, at 3.6 µM, active compounds read high
[2] = test system: transactivating tegument protein VP16 (Human herpesvirus 1), Gal4-VP16 luciferase reporter; assay: repression of VP16-driven luciferase reporter – cell-based, luminescence, high throughput, counter-screen for SRC3 inhibitor project (AID 588794; in the data active means inhibition above about 30%); conditions: mammalian cells, at 3.6 µM, active compounds read high
[3] = biological target: Nuclear receptor coactivator 1 (Homo sapiens) (UniProt Q15788); assay: NCOA1 GAL4-fusion reporter inhibition – cell-based, luminescence, quadruplicate, confirmation (AID 588820;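 active means mean inhibition above 46.68%, the untreated control wells mean plus 3 SD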;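 further: 0% = DMSO wells and 100% = gossypol 36 µM treated wells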); conditions: HEK293 GAL4-SRC1 luciferase reporter, at 3.6 µM, active compounds read high
[4] = repression of VP16-driven luciferase reporter – cell-based, luminescence, high throughput, counter-screen for SRC1 inhibitor project (AID 588824); conditions: cell-based VP16 transactivation luciferase luminescence; at 3.6 µM; active compounds read high
[5] = StAR promoter reporter inhibitors, counter-screen for LRH-1 inverse agonist project, cell-based, luminescence, high throughput (AID 651611; in the data active means inhibition above about 28%); conditions: StAR promoter luciferase reporter counterscreen, at 3.6 µM, active compounds read high
[6] = biological target: Nuclear receptor subfamily 5 group A member 2 (Homo sapiens) (UniProt O00482); assay: NR5A2 activity suppression in reporter cells – cell-based, luminescence, confirmation (AID 651613; in the data active means inhibition above about 42%;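 further: HEK293T cells co-transfected with LRH-1 and StAR promoter luciferase reporter; 0% = vehicle wells and 100% = parental cells lacking receptor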); conditions: cell-based LRH-1 luciferase reporter, inverse agonism; at 3.6 µM; active compounds read high
[7] = biological target: Steroidogenic factor 1 (Homo sapiens) (UniProt Q13285); assay: inverse agonism at SF1 nuclear receptor – cell-based, luminescence, high throughput, counter-screen for LRH-1 inverse agonist project (AID 651614; in the data active means inhibition above about 44%;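 further: cells cotransfected with StAR promoter reporter and SF1 expression vector; 0% = vehicle on cells with receptor and 100% = vehicle on cells lacking receptor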); conditions: cell-based SF1 luciferase reporter, at 3.6 µM, active compounds read high
[8] = compounds suppressing VP16-driven luciferase signal – cell-based, luminescence, high throughput, counter-screen for LRH-1 inverse agonist project (AID 651615; in the data active means inhibition above about 33%); conditions: Gal4-VP16 luciferase reporter cells, at 3.6 µM, active compounds read high
[9] = test system: transactivating tegument protein VP16 (Human herpesvirus 1); assay: compounds suppressing VP16-driven luciferase signal – cell-based, luminescence, single concentration, counter-screen for SRC2 inhibitor project (AID 652007; in the data active means inhibition above about 36%); conditions: cell-based VP16 transactivation luciferase reporter, at 8.9 µM, active compounds read high
[10] = biological target: Nuclear receptor coactivator 2 (Homo sapiens) (UniProt Q15596); assay: inhibition of GAL4-SRC2 driven luciferase expression – cell-based, luminescence, HEK293, triplicate, confirmation (AID 652008;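 active means mean inhibition above 46.5%, the solvent-only control mean plus 3 SD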;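 further: 0% = DMSO-treated cells and 100% = Gossypol at 36 µM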); conditions: HEK293 GAL4-SRC2 luciferase reporter, at 8.9 µM, active compounds read high

Chain of Steroidogenic factor 1 (Homo sapiens) (Q13285 whole entry, looked up, the tested form may be a part): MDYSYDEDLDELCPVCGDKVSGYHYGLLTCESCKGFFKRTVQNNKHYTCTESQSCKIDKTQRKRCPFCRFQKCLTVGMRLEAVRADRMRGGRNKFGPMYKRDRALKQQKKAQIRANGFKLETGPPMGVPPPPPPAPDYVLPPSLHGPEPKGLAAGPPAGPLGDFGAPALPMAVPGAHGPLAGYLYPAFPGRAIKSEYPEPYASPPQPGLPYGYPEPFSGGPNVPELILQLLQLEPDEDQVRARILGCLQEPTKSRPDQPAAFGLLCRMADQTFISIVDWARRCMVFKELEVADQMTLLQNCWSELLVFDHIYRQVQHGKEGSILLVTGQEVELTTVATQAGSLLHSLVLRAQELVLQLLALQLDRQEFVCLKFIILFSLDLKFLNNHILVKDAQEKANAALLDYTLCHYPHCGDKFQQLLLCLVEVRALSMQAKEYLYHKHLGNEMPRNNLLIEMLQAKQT
Chain of Nuclear receptor coactivator 1 (Homo sapiens) (Q15788 whole entry, looked up, the tested form may be a part): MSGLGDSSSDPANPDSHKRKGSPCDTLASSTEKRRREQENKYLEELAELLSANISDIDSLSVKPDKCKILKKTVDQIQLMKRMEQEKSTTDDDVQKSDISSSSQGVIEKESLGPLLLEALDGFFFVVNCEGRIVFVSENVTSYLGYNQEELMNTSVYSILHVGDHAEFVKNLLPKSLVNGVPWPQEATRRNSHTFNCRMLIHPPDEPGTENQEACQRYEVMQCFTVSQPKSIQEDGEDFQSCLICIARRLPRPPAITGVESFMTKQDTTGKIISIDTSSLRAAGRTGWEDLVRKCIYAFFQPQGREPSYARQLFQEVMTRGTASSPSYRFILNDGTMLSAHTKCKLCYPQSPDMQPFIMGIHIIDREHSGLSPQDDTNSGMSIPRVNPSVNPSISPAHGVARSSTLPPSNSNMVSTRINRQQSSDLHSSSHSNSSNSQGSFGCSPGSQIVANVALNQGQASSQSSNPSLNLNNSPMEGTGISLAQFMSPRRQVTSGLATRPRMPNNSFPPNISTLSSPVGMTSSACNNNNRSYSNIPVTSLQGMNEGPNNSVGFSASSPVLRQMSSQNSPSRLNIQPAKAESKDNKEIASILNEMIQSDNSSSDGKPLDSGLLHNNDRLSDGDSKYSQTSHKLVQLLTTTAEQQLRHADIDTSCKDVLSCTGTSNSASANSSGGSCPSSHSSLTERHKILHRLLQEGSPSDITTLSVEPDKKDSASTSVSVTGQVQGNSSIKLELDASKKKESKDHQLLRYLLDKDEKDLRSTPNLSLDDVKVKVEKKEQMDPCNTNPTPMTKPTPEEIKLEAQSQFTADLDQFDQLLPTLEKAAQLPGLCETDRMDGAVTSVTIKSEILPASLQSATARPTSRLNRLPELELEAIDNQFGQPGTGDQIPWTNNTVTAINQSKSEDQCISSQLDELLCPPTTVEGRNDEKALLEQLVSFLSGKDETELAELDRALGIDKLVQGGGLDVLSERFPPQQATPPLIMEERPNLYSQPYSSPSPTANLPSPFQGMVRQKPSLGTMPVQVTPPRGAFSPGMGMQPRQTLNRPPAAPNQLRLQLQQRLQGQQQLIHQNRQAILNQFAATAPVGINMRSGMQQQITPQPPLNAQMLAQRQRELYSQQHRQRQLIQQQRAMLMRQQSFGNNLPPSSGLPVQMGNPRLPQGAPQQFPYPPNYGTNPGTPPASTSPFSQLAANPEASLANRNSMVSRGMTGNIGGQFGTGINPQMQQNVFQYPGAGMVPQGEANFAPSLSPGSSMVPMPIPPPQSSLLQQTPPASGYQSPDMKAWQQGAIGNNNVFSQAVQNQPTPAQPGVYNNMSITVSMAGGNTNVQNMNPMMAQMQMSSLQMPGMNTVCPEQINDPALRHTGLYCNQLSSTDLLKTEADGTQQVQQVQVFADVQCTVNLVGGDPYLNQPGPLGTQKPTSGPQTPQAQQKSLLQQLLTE
Chain of Nuclear receptor subfamily 5 group A member 2 (Homo sapiens) (O00482 whole entry, looked up): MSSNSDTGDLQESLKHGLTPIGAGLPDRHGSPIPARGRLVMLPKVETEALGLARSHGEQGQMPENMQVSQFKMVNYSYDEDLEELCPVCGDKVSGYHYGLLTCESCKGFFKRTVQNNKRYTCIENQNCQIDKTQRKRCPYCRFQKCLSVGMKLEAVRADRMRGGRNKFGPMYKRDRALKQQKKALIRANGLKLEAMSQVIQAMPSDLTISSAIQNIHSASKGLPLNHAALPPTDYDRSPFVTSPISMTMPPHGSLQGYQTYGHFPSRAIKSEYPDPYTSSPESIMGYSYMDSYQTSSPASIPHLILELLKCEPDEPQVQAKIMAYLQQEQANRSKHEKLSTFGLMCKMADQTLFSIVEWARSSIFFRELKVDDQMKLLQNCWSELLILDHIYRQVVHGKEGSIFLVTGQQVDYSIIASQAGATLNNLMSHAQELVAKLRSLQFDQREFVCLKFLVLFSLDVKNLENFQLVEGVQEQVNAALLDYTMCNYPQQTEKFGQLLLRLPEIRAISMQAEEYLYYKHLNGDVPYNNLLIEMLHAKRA
Chain of Nuclear receptor coactivator 3 (Homo sapiens) (Q9Y6Q9 whole entry, looked up, the tested form may be a part): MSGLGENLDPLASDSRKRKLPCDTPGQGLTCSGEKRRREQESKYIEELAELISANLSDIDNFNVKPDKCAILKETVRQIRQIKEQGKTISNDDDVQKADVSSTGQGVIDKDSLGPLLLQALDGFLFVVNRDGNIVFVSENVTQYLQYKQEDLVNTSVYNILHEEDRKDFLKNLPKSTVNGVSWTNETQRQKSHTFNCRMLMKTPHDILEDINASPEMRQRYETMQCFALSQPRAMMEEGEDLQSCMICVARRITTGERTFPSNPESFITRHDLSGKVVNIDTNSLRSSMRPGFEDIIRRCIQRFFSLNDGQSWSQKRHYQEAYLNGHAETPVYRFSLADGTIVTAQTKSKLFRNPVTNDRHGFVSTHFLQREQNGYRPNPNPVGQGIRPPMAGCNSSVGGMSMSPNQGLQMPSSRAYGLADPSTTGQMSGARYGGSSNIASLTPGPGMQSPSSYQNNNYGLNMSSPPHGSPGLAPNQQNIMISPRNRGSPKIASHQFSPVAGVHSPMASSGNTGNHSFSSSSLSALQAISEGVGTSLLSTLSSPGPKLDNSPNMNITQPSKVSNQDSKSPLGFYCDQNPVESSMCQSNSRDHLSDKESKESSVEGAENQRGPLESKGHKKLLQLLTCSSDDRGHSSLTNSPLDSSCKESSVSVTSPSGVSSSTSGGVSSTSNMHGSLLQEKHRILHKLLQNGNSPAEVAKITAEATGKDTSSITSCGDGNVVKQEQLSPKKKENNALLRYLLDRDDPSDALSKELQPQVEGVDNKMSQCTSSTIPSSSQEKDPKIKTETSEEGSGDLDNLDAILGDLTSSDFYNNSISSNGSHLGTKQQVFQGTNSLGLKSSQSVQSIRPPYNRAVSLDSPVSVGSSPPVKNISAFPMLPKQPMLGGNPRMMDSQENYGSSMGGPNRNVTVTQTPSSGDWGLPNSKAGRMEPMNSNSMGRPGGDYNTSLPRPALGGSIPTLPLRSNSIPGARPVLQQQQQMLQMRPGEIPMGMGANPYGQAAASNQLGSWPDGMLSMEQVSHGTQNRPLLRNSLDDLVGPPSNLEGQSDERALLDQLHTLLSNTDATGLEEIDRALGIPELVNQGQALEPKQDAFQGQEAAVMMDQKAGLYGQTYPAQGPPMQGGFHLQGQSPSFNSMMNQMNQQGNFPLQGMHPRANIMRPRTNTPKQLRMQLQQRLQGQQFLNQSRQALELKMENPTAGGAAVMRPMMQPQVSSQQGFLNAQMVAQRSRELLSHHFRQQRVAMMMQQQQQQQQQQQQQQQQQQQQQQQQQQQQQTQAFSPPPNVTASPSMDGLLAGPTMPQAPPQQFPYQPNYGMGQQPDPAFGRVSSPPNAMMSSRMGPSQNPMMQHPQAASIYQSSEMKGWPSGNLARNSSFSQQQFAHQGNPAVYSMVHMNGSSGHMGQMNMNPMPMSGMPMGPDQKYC

SMILES | inhibition [1] | inhibition [2] | inhibition [3] | inhibition [4] | inhibition [5] | inhibition [6] | inhibition [7] | inhibition [8] | inhibition [9] | inhibition [10]
CC(=O)OC[C@]12CC[C@H]3[C@@](C)(CC[C@H]4C(C)(C)CCC[C@]34C)[C@@H]1CC(C1=CC(=O)OC1O)O2 (stereo not given in full) | 93.2% (active) | 90% (active) | -93.3% | 90.8% (active) | 92.7% (active) | 110% (active) | 97.1% (active) | 95% (active) | 96% (active) | 93.4% (active)
CC(C)Nc1ncnc2ccc(Br)cc12 | 74.3% (active) | 72.7% (active) | 65.3% (active) | 58.9% (active) | 17.8% | 61.1% (active) | 58.4% (active) | 71% (active) | 20.2% | 65.7% (active)
COc1ccccc1C(=O)Nc1nc2ccccc2[nH]1 | 79.4% (active) | 72.7% (active) | 58.5% (active) | 75.2% (active) | 75.3% (active) | 75.4% (active) | 83.8% (active) | 66.3% (active) | 89.6% (active) | 93.8% (active)
Cc1ccc(NC(=O)c2cc(C)n(-c3ccccc3)c2C)cc1 | 43.4% (active) | 23.7% | 1.09% | -11.4% | 45.2% (active) | -63.5% | 20.4% | -42.7% | 61.3% (active) | 69.8% (active)
COc1ccc(-n2ncc3c(N(C)C4CCCCC4)ncnc32)cc1 | 63.9% (active) | 53.6% (active) | 37.6% | 40.1% (active) | 30% (active) | -23.3% | 28.6% | 20.2% | 42.7% (active) | 80.3% (active)
CC1CCc2nc(N)c(C#N)c(-c3cccnc3)c2C1 (stereo not given) | 66.7% (active) | 57.9% (active) | 68.7% (active) | 58.6% (active) | 42.3% (active) | 52.9% (active) | 46.1% (active) | 72.9% (active) | 15.6% | 53.9% (active)
O=C(CSc1nnc(-c2cccnc2)s1)Nc1ccnc2ccccc12 | 32.3% | 46.7% (active) | -3.87% | 51.2% (active) | 21% | 57% (active) | 56.1% (active) | 55.6% (active) | 23.7% | 35%
Cc1nc2c(-c3ccccc3)cnn2c(N)c1-c1ccccc1 | 43.4% (active) | 37.4% (active) | 13.1% | 5.33% | -35.4% | -128% | -43.9% | -38.5% | 19.9% | 58.2% (active)
O=C(N/N=C/c1ccc(O)cc1O)c1ccc(CN2C(=O)c3cccc4cccc2c34)cc1 | 67.2% (active) | 77.8% (active) | 78.5% (active) | 76.2% (active) | 84.8% (active) | 101% (active) | 89.2% (active) | 82.6% (active) | -14.6% | 18.8%
COC(=O)Cc1ccc(NC(=O)c2ccc(C(C)(C)C)cc2)cc1 | 55.9% (active) | 40.7% (active) | 43.4% | 44.8% (active) | 54.3% (active) | 76.9% (active) | 67.3% (active) | 50.8% (active) | 21.1% | 92.9% (active)
CCCc1ccc(C(=O)O/N=C(\N)c2ccccn2)cc1 | 16.8% | -24.7% | -82.5% | -63.2% | -12.5% | -85.8% | 2.79% | -41.9% | -18.6% | 31.1%
CNC1=C(N(C(C)=O)c2ccc(Br)cc2)C(=O)c2ccccc2C1=O | 82.4% (active) | 84.8% (active) | 74.2% (active) | 84.8% (active) | 76.4% (active) | 97.4% (active) | 90.8% (active) | 89.3% (active) | 18.5% | 48.9% (active)
CC(C)(C)c1ccc(C(=O)Nc2ccc(CC(=O)O)cc2)o1 | 54.1% (active) | 40% (active) | 37.9% | 42% (active) | 45.1% (active) | 52.5% (active) | 46.9% (active) | 37.7% (active) | 70.2% (active) | 92.1% (active)
CCN1/C(=C/c2sc(-c3ccccc3C)c[n+]2C)Sc2ccccc21 | 76.8% (active) | 86% (active) | 61.9% (active) | 82.8% (active) | 74.7% (active) | 105% (active) | 94.7% (active) | 89.2% (active) | 44.1% (active) | 34.1%
